# According to PubChem BioAssay (EPA / NIEHS):
# Active and inactive are the calls of the source. How the source made its calls: active means hit-call score of the fitted dose curve at least 0.9, where 1 is the maximum; inactive means score below 0.9.
# Assay: ATG_CRE_CIS: Attagene CIS-FACTORIAL HepG2 Assay for human cAMP Responsive Element (CRE) binding protein 3 (AID 2282926)
# Settings: HepG2 CRE cis-reporter, Attagene multiplexed mRNA; actives raise or lower the signal
# Summary of the method: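 Multiplexed transcription-unit reporters transfected into HepG2; 24 h dosing; RT-PCR/capillary electrophoresis fluorescence read-out; bidirectional fit vs DMSO.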
Structure (SMILES),outcome,AC50
O=C1Cc2ccccc2N1c1c(Cl)cccc1Cl,inactive,
CC1=NN(c2ccccc2)C(=O)C1,inactive,
CC(=O)Nc1ccc(S(N)(=O)=O)cc1,inactive,
Nc1ccc(O)c(C(=O)O)c1,inactive,
CC(=O)CC(C)C,inactive,
O=C(c1cc(O)c(O)c(O)c1)c1ccc(O)c(O)c1O,inactive,
CN(CCO)S(=O)(=O)C(F)(F)C(F)(F)C(F)(F)C(F)(F)C(F)(F)C(F)(F)C(F)(F)C(F)(F)F,inactive,
O=S(=O)(O)C(F)(F)C(F)(F)C(F)(F)C(F)(F)C(F)(F)C(F)(F)C(F)(F)C(F)(F)C(F)(F)C(F)(F)F,inactive,
COC(=O)CC(C(C)=O)C(=O)OC (stereo not drawn),inactive,
O=C1C=CC(=O)N1c1cccc(N2C(=O)C=CC2=O)c1,inactive,
COC(=O)C(F)(F)C(F)(F)C(F)(F)C(F)(F)C(F)(F)F,inactive,
CCN(CCC#N)c1ccccc1,inactive,
FC(F)(F)N1C(F)(F)C(F)(F)OC(F)(F)C1(F)F,inactive,
CCC(=O)C=Cc1ccc(OC)cc1,inactive,
O=C(C=C(O)C(F)(F)F)C(F)(F)F,inactive,
CC(C)(O)C(=O)c1ccccc1,inactive,
CCCCCCCCCCCCCC[n+]1ccccc1,inactive,
Cc1cc(=O)oc2cc(O)ccc12,inactive,
FC(F)(F)C1(F)C(F)(F)C(F)(F)C(F)(F)C(F)(C(F)(F)F)C1(F)F (stereo not drawn),inactive,

Structure (SMILES),outcome,AC50
Nc1ccn([C@@H]2O[C@H](CO)[C@@H](O)C2O)c(=O)n1 (stereo partly drawn),inactive,
CCc1ccccc1O,inactive,
O=C(F)C(F)(F)C(F)(F)C(F)(F)C(=O)F,inactive,
O=C(NCc1ncc(C(F)(F)F)cc1Cl)c1c(Cl)cccc1Cl,inactive,
CCOC(=O)c1nc(C(Cl)(Cl)Cl)n(-c2ccc(Cl)cc2Cl)n1,inactive,
Cc1cc(C(=C2C=CC(=Nc3ccc(S(=O)(=O)O)cc3)C=C2)c2ccc(Nc3ccc(S(=O)(=O)O)cc3)cc2)cc(S(=O)(=O)O)c1N,inactive,
C/C=C/C(=O)C1=C(C)CCCC1(C)C,,34.4 µM (active)
O=C(OC(=O)C(F)(F)C(F)(F)F)C(F)(F)C(F)(F)F,inactive,
C=COC(=O)C(C)(C)CCCCCC,inactive,
C=CC(=O)OCCC(F)(F)C(F)(F)C(F)(F)C(F)(F)C(F)(F)C(F)(F)F,inactive,
O=C(Nc1ccc(Cl)c(Cl)c1)c1cc(Cl)cc(Cl)c1O,inactive,
CCCCCCCCC1CCC(=O)O1 (stereo not drawn),inactive,
CCCCCCCCCCCC(=O)O,inactive,
CC1COCc2cc3c(cc21)C(C)(C)C(C)C3(C)C (stereo not drawn),inactive,
O=S(=O)(O)c1ccc2cc(O)ccc2c1,inactive,
O=S(=O)(O)c1ccccc1,inactive,
NNc1nc(-c2ccc([N+](=O)[O-])cc2)cs1,inactive,
OCC(F)(F)C(F)(F)C(F)(F)C(F)(F)C(F)(F)C(F)(F)C(F)(F)C(F)(F)C(F)(F)C(F)(F)C(F)(F)F,inactive,
COc1cc([N+](=O)[O-])ccc1N,inactive,
